PubChem BioAssay (NCATS)
Inconclusive results are not listed. Calls of active or inactive are those of the source. The call rests on the fitted dose curve; in most records, active means well fitted cell-killing curve with a large enough effect; inconclusive means small, poorly fitted or top-dose-only effect, or effect the other way; inactive means flat fitted curve, though single readings scatter.

Tests used:
Experiment in all cases: Primary qHTS to identify gynecologic anti-cancer compounds using libraries of approved drugs and bioactive compounds (AID 1345084); further: nearly all actives have a fitted effect of over 55% in size
Conditions in all cases: Gynecologic cancer cell panel viability, ATPlite luminescence, 48 h; series mostly up to 57.5 µM
OV90 = test system: OV90
How it was run: (§1)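 48 h compound exposure at 37 C, 5% CO2; five-point qHTS. ATPlite luminescence readout of cell ATP.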

PA-1 = test system: PA-1
How it was run: as §1

SKOV3 = test system: SKOV3
How it was run: as §1

Tov-21-G = test system: Tov-21-G
How it was run: as §1

Tov112D = test system: Tov112D
How it was run: as §1
On the % scale 0 is the no-effect control and ±100 the full control effect.

O=C(Nc1ccc(N2CCC(C(=O)N3CCOCC3)CC2)cc1)c1cnc(Oc2ccccc2)nc1
inactive: Potency (OV90) | Potency (PA-1) | Potency (SKOV3) | Potency (Tov-21-G) | Potency (Tov112D)

C/C=C1/[C@H](O[C@@H]2O[C@H](CO)[C@@H](O)[C@H](O)[C@H]2O)OC=C(C(=O)OC)[C@H]1CC(=O)OCCc1ccc(O)c(O)c1
inactive: Potency (OV90) | Potency (PA-1) | Potency (SKOV3) | Potency (Tov-21-G) | Potency (Tov112D)

C[C@@H]1O[C@@H](O[C@H]2[C@H](O)[C@@H](O[C@@H]3O[C@H](CO)[C@H](O)[C@H](O)[C@H]3O)[C@H](O[C@H]3CC[C@@]4(C)C(CC[C@]5(C)C4CC=C4[C@@H]6CC(C)(C)CC[C@]6(C(=O)O[C@@H]6O[C@H](CO)[C@@H](O)[C@H](O)[C@H]6O)CC[C@]45C)C3(C)C)O[C@@H]2C(=O)O)[C@H](O)[C@H](O)[C@H]1O (stereo not given in full)
inactive: activity change, negative = cytotoxicity (OV90) 5.7% [at 11.6 µM] | activity change, negative = cytotoxicity (PA-1) 7.27% [at 11.6 µM] | activity change, negative = cytotoxicity (SKOV3) -3.61% [at 11.6 µM] | activity change, negative = cytotoxicity (Tov-21-G) 8.52% [at 11.6 µM] | activity change, negative = cytotoxicity (Tov112D) 3% [at 11.6 µM]

CC1(C)CCC2(C(=O)O)CCC3(C)C(=CCC4C5(C)CCC(O)C(C)(CO)C5C(O)CC43C)C2C1 (stereo not given)
inactive: Potency (OV90) | Potency (PA-1) | Potency (SKOV3) | Potency (Tov-21-G) | Potency (Tov112D)

CC1=C2C(=O)C=C(CO)C2[C@H]2OC(=O)[C@H](C)[C@@H]2[C@@H](OC(=O)Cc2ccc(O)cc2)C1 (stereo not given in full)
inactive: Potency (OV90) | Potency (PA-1) | Potency (SKOV3) | Potency (Tov-21-G) | Potency (Tov112D)

CC(=O)/C=C/C1(O)C(C)=CC(=O)CC1(C)C (stereo not given)
inactive: Potency (OV90) | Potency (PA-1) | Potency (SKOV3) | Potency (Tov-21-G) | Potency (Tov112D)

CC1CCC2(C)CCC3(C)C(=CCC4C5(C)CCC(O)C(C)(C(=O)O)C5CCC43C)C2C1C (stereo not given)
inactive: Potency (OV90) | Potency (PA-1) | Potency (SKOV3) | Potency (Tov-21-G) | Potency (Tov112D)

C[C@H]1CCN2C[C@]34C[C@@]5(C(=O)Nc6c5ccc5c6OC=CC(C)(C)O5)C(C)(C)C3C[C@]12C(=O)N4C (stereo not given in full)
inactive: Potency (OV90) | Potency (PA-1) | Potency (SKOV3) | Potency (Tov-21-G) | Potency (Tov112D)

COc1cc(C)c(C(=O)O[C@@H]2[C@H](O)[C@@H](CO)O[C@H]2n2ccc(=O)[nH]c2=O)c(OC)c1
inactive: Potency (OV90) | Potency (PA-1) | Potency (SKOV3) | Potency (Tov-21-G) | Potency (Tov112D)

CC(=O)OC[C@]12[C@@H](OC(=O)c3ccoc3)C[C@@H]3[C@@H](OC(C)=O)[C@]1(OC3(C)C)[C@@](C)(O)C[C@H](OC(=O)c1ccoc1)[C@@H]2OC(=O)c1ccoc1
inactive: Potency (OV90) | Potency (PA-1) | Potency (SKOV3) | Potency (Tov-21-G) | Potency (Tov112D)

COc1cc(C2OCC3(O)C(c4ccc(O[C@@H]5O[C@H](CO)[C@@H](O)[C@H](O)[C@H]5O)c(OC)c4)OCC23O)ccc1O (stereo not given in full)
inactive: Potency (OV90) | Potency (PA-1) | Potency (SKOV3) | Potency (Tov-21-G) | Potency (Tov112D)

Cc1ccc(C)c(NC(=O)CNS(=O)(=O)c2ccc3[nH]c(=O)oc3c2)c1
inactive: Potency (OV90) | Potency (PA-1) | Potency (SKOV3) | Potency (Tov-21-G) | Potency (Tov112D)

CC(=O)OC1CCC2(C)C(CCC3(C)C2CC=C2C4CC(C)(C)CCC4(C)CCC23C)C1(C)C(=O)O (stereo not given)
inactive: Potency (OV90) | Potency (PA-1) | Potency (SKOV3) | Potency (Tov-21-G) | Potency (Tov112D)

COc1cc2c(cc1O)CC(O)(CO)C(CO)C2c1ccc(OC2OC(CO)C(O)C(O)C2O)c(OC)c1 (stereo not given)
inactive: Potency (OV90) | Potency (PA-1) | Potency (SKOV3) | Potency (Tov-21-G) | Potency (Tov112D)

C=C1CC[C@@H]2[C@@](C)(CO[C@@H]3O[C@H](CO)[C@@H](O)[C@H](O)[C@H]3O)[C@H](O)CC[C@@]2(C)[C@@H]1CC/C(C)=C/CO[C@@H]1O[C@H](CO)[C@@H](O)[C@H](O)[C@H]1O
inactive: Potency (OV90) | Potency (PA-1) | Potency (SKOV3) | Potency (Tov-21-G) | Potency (Tov112D)

CC(=O)OCC1OC(OC2COC(OC3COC(OC4C(OC5C(CO)OC(OC6CCC7(C)C(CCC8(C)C7CC=C7C9CC(C)(C)CCC9(C(=O)OC9OC(CO)C(O)C(O)C9OC9OCC(OC%10OCC(O)(CO)C%10O)C(O)C9O)C(O)CC78C)C6(C)C)C(O)C5O)OCC(O)C4O)C(O)C3O)C(O)C2O)C(OC(=O)/C=C/c2ccccc2)C(O)C1OC(C)=O (stereo not given)
inactive: activity change, negative = cytotoxicity (OV90) -0.455% [at 6.55 µM] | activity change, negative = cytotoxicity (PA-1) -23.4% [at 6.55 µM] | activity change, negative = cytotoxicity (SKOV3) 14.7% [at 6.55 µM] | activity change, negative = cytotoxicity (Tov-21-G) -3.47% [at 6.55 µM] | activity change, negative = cytotoxicity (Tov112D) 9.27% [at 6.55 µM]

CC(=O)OC(C)(C)/C=C/C(=O)[C@](C)(O)C1[C@H](O)C[C@@]2(C)[C@@H]3CC=C4[C@@H](C[C@H](O[C@@H]5O[C@H](CO)[C@@H](O)[C@H](O)[C@H]5O)C(=O)C4(C)C)[C@]3(C)C(=O)C[C@]12C (stereo not given in full)
inactive: Potency (OV90) | Potency (PA-1) | Potency (SKOV3) | Potency (Tov-21-G) | Potency (Tov112D)

CC(=O)O[C@@]1(C)[C@@H]2CC(=C(C)C)C(=O)C[C@@]2(C)CC[C@H]1OC(=O)C1(C)OC1C (stereo not given in full)
inactive: Potency (OV90) | Potency (PA-1) | Potency (SKOV3) | Potency (Tov-21-G) | Potency (Tov112D)

COc1cc(C(C)=O)ccc1O[C@@H]1O[C@H](CO)[C@@H](O)[C@H](O)[C@H]1O
inactive: Potency (OV90) | Potency (PA-1) | Potency (SKOV3) | Potency (Tov-21-G) | Potency (Tov112D)

OC[C@@]1(O)CO[C@H](OC[C@H]2O[C@@H](OC(CCCCc3ccc(O)cc3)CCc3ccc(O)cc3)[C@H](O[C@H]3OC[C@](O)(CO)[C@H]3O)[C@@H](O)[C@@H]2O)[C@@H]1O (stereo not given in full)
inactive: Potency (OV90) | Potency (PA-1) | Potency (SKOV3) | Potency (Tov-21-G) | Potency (Tov112D)

C/C=C(\C)C(=O)O[C@H]1C=CC(=O)O[C@H]1/C=C/[C@H](O)[C@@H](C)O
inactive: Potency (OV90) | Potency (PA-1) | Potency (SKOV3) | Potency (Tov-21-G) | Potency (Tov112D)
